Bioassay records deposited in PubChem BioAssay by several laboratories.
A selection: hits, their analogues and other compounds. The true share with any hit is near 2.2%.
RTF Ca sens act = cardiac RTF calcium sensitivity activators, primary screen, biochemical, IANBD-TnC fluorescence, EC20 calcium. Troponin I, cardiac muscle (Homo sapiens) + Troponin T, cardiac muscle (Homo sapiens) + …. IANBD-labeled TnC RTF fluorescence at EC20 calcium; 0% EC20 calcium, 100% full calcium. activation, % at 7.2 µM. hit rate 0.24% among 340,000. AID 493008, 2010;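 active = activation above the mean over all tested compounds plus 3 SD, cut at about 30% in these data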;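 note: rise in fluorescence read as greater calcium sensitivity of cardiac thin filaments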
CRFR2-BP ag = agonists of CRF-BP/CRF-R2 complex, primary screen, cell-based, HEK293, calcium dye fluorescence, uHTS | hit rate 0.46% among 350,000 | CRF-binding protein / CRF receptor 2 complex (human) | activation, % at 13.2 µM | calcium dye fluorescence (FLIPR); percent of saturating CRF peptide response;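 active = activation of at least 50%, plus an integration ratio under a set limit after plate pattern correction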
CRFR2-BP antag = antagonists of CRF-BP/CRF-R2 complex, primary screen, cell-based, HEK293, calcium dye fluorescence, uHTS. CRF-induced calcium fluorescence. inhibition, % at 11.8 µM. hit rate 0.59% among 350,000. AID 588475, 2011;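 active = inhibition of the ligand-induced calcium signal above about 50% at the single tested concentration, limit read from the data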
Myeloid diff 2 = induction of myeloid progenitor differentiation, primary screen, cell-based, flow cytometry, MLPCN library. ER-HoxA9 myeloid progenitors, lysozyme-GFP differentiation. calls only at 10 µM. hit rate 1% among 360,000;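 active = normalized GFP-positive differentiation at or above the plate's own cutoff, the solvent-only control mean plus 3 SD; inconclusive = no clear call, values can overlap the other calls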;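 note: cells exposed to compound for four days before flow analysis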
Cardiac RTF inh = cardiac RTF calcium sensitivity inhibitors, primary screen, biochemical, IANBD-TnC fluorescence, EC70 calcium; hit rate 0.12% among 340,000; IANBD-labeled cardiac RTF, Ca2+ fluorescence; AID 493244, 2011; inhibition, % at 7.15 µM;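 active = inhibition above the mean inhibition of all tested compounds plus 3 SD, cut at about 17% in these data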;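 note: assay run at fixed EC70 calcium of 1.6 mM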
RTF Ca inh conf = cardiac RTF calcium sensitivity inhibitors, confirmation, biochemical, fluorescence readout | shares compounds with Cardiac RTF inh | reconstituted cardiac thin filaments | inhibition, % at 7.15 µM | hit rate 8% among 360; in the data active = inhibition above about 18%
A number is an active result; . = inactive; ? = inconclusive; / = no result given; + = active, no number; ! = not confirmed by another sample.

SMILES	RTF Ca sens act	CRFR2-BP ag	CRFR2-BP antag	Myeloid diff 2	Cardiac RTF inh	others
Cc1cc(C(=O)CN2C(=O)NC3(CCCc4ccccc43)C2=O)c(C)n1Cc1ccccc1 (stereo not drawn)	.	.	.	.	.
CC12CCC(C)(O1)C1C(=O)N(c3nccs3)C(=O)C12 (stereo not drawn)	.	.	.	?	.
Cc1ccc(-n2c(Cc3cccn3C)nnc2SCC(=O)NCc2ccc3c(c2)OCO3)cc1	.	.	.	.	.
Cc1c(NC(=O)c2cc(-c3ccccc3)nc3ccccc23)c(=O)n(-c2ccccc2)n1C	.	.	.	.	.
CC1(C)CCCN(C(=O)c2coc(=O)c(Br)c2)C1	.	.	.	.	21.5	RTF Ca inh conf=.
CC(=O)Oc1ccc(C)cc1-n1nc2ccccc2n1	.	.	.	.	20.4	RTF Ca inh conf=.
Cc1ccc(NC(=O)CN2C(=O)N/C(=C/c3cccn3-c3ccc(C(=O)O)cc3)C2=O)cc1	.	.	.	.	64.2	RTF Ca inh conf=42.0
CC1CCCC(NC(=O)c2ccc3snnc3c2)C1C (stereo not drawn)	.	.	.	.	.
O=C(CN1C(=O)/C(=C2\SC(=S)N(CCS(=O)(=O)O)C2=O)c2ccccc21)Nc1cccc(Br)c1	.	.	.	.	30.2	RTF Ca inh conf=.
C=CCn1c(=O)/c(=C/c2cc(OC)c(OC)c(OC)c2)s/c1=C(/C#N)c1nc2ccccc2n1C	37	62	.	.	.
COc1ccc(S(=O)(=O)N(C)C[C@H]2Oc3ccc(NS(=O)(=O)c4cccs4)cc3C(=O)N([C@H](C)CO)C[C@@H]2C)cc1	.	.	.	+	.
Cc1ccc(C2CC(c3ccc(NS(C)(=O)=O)cc3)=NN2C(=O)c2ccco2)cc1 (stereo not drawn)	.	.	.	.	20.2	RTF Ca inh conf=.
NNC(=O)c1oc2nc(-c3ccco3)cc(-c3ccco3)c2c1N	/	.	.	.	/
CC(OC(=O)C1CC1)C(=O)Nc1cc(Cl)cc(Cl)c1 (stereo not drawn)	.	.	.	+	.
Cc1ccc(CCC(=O)Nc2ccc(N(C)C)cc2)o1	.	.	.	.	.
O=C(NCCc1ccccc1)c1cccc(NC(=O)C2CCC2)c1	.	.	.	.	.
COC(=O)c1sc(-c2ccc(Cl)cc2)cc1NC(=O)CSCC(=O)O	.	.	.	.	.
CCOC(=O)Cn1nc(C)cc1NC(=O)c1cccnc1	.	.	.	.	21	RTF Ca inh conf=.
CCCCN1/C(=C/c2cccc[n+]2C)Sc2cc(NC(C)=O)ccc21	.	.	.	.	.
O=C(Cc1cccs1)Nc1cccc(-c2nnc(-c3ccco3)o2)c1	.	.	.	.	.
CCOc1ccc(Oc2c(/C=N/NC(=O)C3CC3)c(C)nn2-c2ccccc2)cc1	.	.	.	.	.
COCC(=O)N1CCC(Oc2ccc(C(=O)N(C)C(C)c3ccon3)cc2)CC1 (stereo not drawn)	.	.	.	.	.
COc1ccc(NC(=S)N(Cc2ccccn2)Cc2ccccc2Cl)cc1	.	.	.	.	17.4	RTF Ca inh conf=.
CCN(CC)c1ccc(C(=O)NNC(=O)CCl)cc1	.	.	.	.	.
CCN(CC)c1ccc(C(=C2C=CC(=[N+](CC)CC)C=C2)c2ccc(N(CC)CC)cc2)cc1	.	.	.	/	22.9	RTF Ca inh conf=.
SMILES	RTF Ca sens act	CRFR2-BP ag	CRFR2-BP antag	Myeloid diff 2	Cardiac RTF inh	others
Cc1nnc(C)n1N	.	.	.	.	18	RTF Ca inh conf=.
C=CCC[C@@H](Cc1ccc(F)cc1)C(=O)OC[C@@H](NC(=O)[C@@H](CC=C)CC(=O)N[C@@H](CO)Cc1ccccc1)C(C)(C)C	.	.	.	.	18	RTF Ca inh conf=.
O=C(Nc1nccs1)C1CC=CCC1C(=O)OCC(F)(F)C(F)F (stereo not drawn)	.	.	.	.	.
CC(OC(=O)c1cccc(O)c1)C(=O)N(C)Cc1ccccc1 (stereo not drawn)	.	.	.	.	.
c1cncc(-c2ccc3ncnc(NCc4cccs4)c3c2)c1	.	.	.	.	.
CC12CCC(C(=O)Nc3cccc(NC(=O)C45CCC(C)(C(=O)O4)C5(C)C)n3)(OC1=O)C2(C)C	.	.	.	.	.
COC(=O)c1sc(-c2ccc(C(C)(C)C)cc2)cc1NC(=O)COCC(=O)O	/	.	60	.	/
COCCCC/C(=N\OCCN)c1ccc(C(F)(F)F)cc1	.	.	.	.	19.9!	RTF Ca inh conf=.
CC/C(=C(\c1ccc(O)cc1)c1ccc(OCCN(C)C)cc1)c1ccccc1	.	.	.	.	17.6	RTF Ca inh conf=.
O=C1C=CC(=O)N1c1ccccc1N1C(=O)C=CC1=O	.	.	97	.	.
COC(=O)CCCn1nc(NC(=O)c2ccco2)cc1C	.	.	.	.	.
NCCNC(=O)Cc1ccc(NC(=O)Cc2ccc(Nc3ncnc4c3ncn4[C@@H]3O[C@H](CO)[C@@H](O)[C@H]3O)cc2)cc1	.	.	.	.	23.4	RTF Ca inh conf=.
O=S(=O)(O)c1cccc2c(N=Nc3ccc(O)c4ncccc34)cccc12	.	.	.	.	37	RTF Ca inh conf=.
N[C@@H](Cc1cnc[nH]1)C(=O)Nc1ccc2ccccc2c1	.	.	.	.	.
O=C(O)Cc1c[nH]c2ccc(O)cc12	.	.	.	.	17.5	RTF Ca inh conf=.
O=C(CSc1nnc(CNC(=O)c2ccc(F)cc2)o1)NCC1CCCO1 (stereo not drawn)	.	.	.	.	26.7	RTF Ca inh conf=.
OC(CN1c2ccccc2Sc2ccccc21)Cn1nnc2ccccc21 (stereo not drawn)	.	.	.	.	21.2	RTF Ca inh conf=.
CCc1cc(OCCOCCN(C)C)ccc1Cl	.	.	.	.	.
N/C(=N\OC(=O)C12CC3CC(CC(C3)C1)C2)c1ccccc1	.	.	.	.	.
CC1=NN(c2cccc(C(=O)O)c2)C(=O)/C1=C\C=C\c1ccco1	.	.	.	.	34.5	RTF Ca inh conf=.
COc1ccc2c(c1)C(=O)O[C@@H](c1ccccc1)C[C@@H](O)C(=O)CC2	/	/	/	.	/
O=C1NC(=O)c2cc(Br)cc3cccc1c23	.	.	.	.	.
O=C(O)c1ccc2c(c1)C(=O)/C(=C\c1ccco1)C2=O	.	.	.	.	20	RTF Ca inh conf=.
Cc1ccc(NC(=O)COC(=O)/C=C/c2cccc(Cl)c2)cc1S(=O)(=O)N1CCOCC1	.	.	.	.	22.4	RTF Ca inh conf=.
COc1ccc(C(=NNc2ccccc2C(=O)O)c2ccc(OC)cc2)cc1	.	.	.	.	17	RTF Ca inh conf=.
COc1c(/C=C2\SC(=Nc3ccccc3Cl)NC2=O)cccc1[N+](=O)[O-]	.	.	.	.	.
CCOC(=O)CSC1=C(C#N)C(c2ccccc2F)C(C(C)=O)=C(C)N1 (stereo not drawn)	.	.	.	.	.
